Measurements: publication PMC7819943, “Rice protein-binding microarrays: a tool to detect cis-acting elements near promoter regions in rice”
Over roughly 68,000 sequences, “fluorescence intensity (a.u.)” has its median near 9,100; the highest 2% begin near 16,000. The sample as a whole holds a higher share of the highest values than the screen did.

Each sequence was assayed against OsWRKY34 (Oryza sativa, UniProt Q0JBA9 1-250) (assay: protein-binding microarray (RPBM); PBS, 2% BSA, 51.3 ng/ul salmon testes DNA, 50 uM zinc acetate, 200 nM TF, 25 C, 1 h; high values mean tight binding). Settings: protein: recombinant; tags: N-terminal polyhistidine and DsRed monomer fusion (pET32a); label: CyDye5-dUTP incorporated in the synthesized complementary strand; 3' TTTTT single-stranded linker to array surface; dsDNA, one strand shown.
OsWRKY34, sequence (Q0JBA9 entry or part of it): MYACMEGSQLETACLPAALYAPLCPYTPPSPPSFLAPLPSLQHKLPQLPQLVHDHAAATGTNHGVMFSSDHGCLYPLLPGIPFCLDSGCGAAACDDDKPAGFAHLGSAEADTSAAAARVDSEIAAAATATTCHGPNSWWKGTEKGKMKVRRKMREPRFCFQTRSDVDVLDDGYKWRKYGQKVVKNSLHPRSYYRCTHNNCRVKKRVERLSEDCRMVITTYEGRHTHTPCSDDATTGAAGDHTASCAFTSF
Method in brief: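 Transcription factors were made in E. coli BL21-CodonPlus as N-terminal fusions to a polyhistidine tag and DsRed, then purified on Ni–NTA. After primer extension with Cy5-dUTP and blocking with 2% BSA, a custom Agilent array was exposed for 1 h at 25 °C to 200 nM protein in PBS, 2% BSA, salmon testes DNA and 50 µM zinc acetate. Washed arrays were scanned on an Axon 4000B, and the binding signal is per-feature fluorescence intensity in arbitrary units.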

Sequence | binding signal
GTTTTTAATTTCGATAATATTTGATTCTGTTTTCGTGTCCCGGAGTCACCTAGTGCAG | 8930 fluorescence intensity (a.u.)
CTTCTGTCATATCACCTTGCCGCTGCTTCTGATCATCTCCCGGAGTCACCTAGTGCAG | 8670 fluorescence intensity (a.u.)
CTGTATCCATCCCTAAATATTTGACGCCGTTGACTTTTCTCGGAGTCACCTAGTGCAG | 25600 fluorescence intensity (a.u.)
ACTTCCGATGCGTAATAAGGCTTTAGTCCCACAACTGACGCGGAGTCACCTAGTGCAG | 8630 fluorescence intensity (a.u.)
TATGTTCATTTCCTTATTTGCCTCTCGTCATGTCTCTTGACGGAGTCACCTAGTGCAG | 10200 fluorescence intensity (a.u.)
CTGCTATGAATTATCGGTTGCTTCCGGTGTTGGGCATTGACGGAGTCACCTAGTGCAG | 12400 fluorescence intensity (a.u.)
CGGCAGTGTTCTTTTTTTTTTACACGCGTTTTTTTTTACACGGAGTCACCTAGTGCAG | 10800 fluorescence intensity (a.u.)
AGGTTCACAATCTATCCGACTTTTGATTTTCTTTCAATTCCGGAGTCACCTAGTGCAG | 9110 fluorescence intensity (a.u.)
CGTCGAACGTCCACTACCATCCTCTTGTTAATCCCGCAAACGGAGTCACCTAGTGCAG | 8060 fluorescence intensity (a.u.)
GCCCGGCCCAGTAGATACCACCACCTCACACTCCATTCGCCGGAGTCACCTAGTGCAG | 9860 fluorescence intensity (a.u.)
TCACGTTCAACGTTTGACTGTTCGTCTTATTTAAAATTTTCGGAGTCACCTAGTGCAG | 8400 fluorescence intensity (a.u.)
TTTTGGGGTGGGTTTTGGTATCTGATGCTTACGGGCATCTCGGAGTCACCTAGTGCAG | 18100 fluorescence intensity (a.u.)
TTTCTTTGACTCGGTGACTTTGTGAGAGATGTTTTATGCCCGGAGTCACCTAGTGCAG | 9190 fluorescence intensity (a.u.)
TGTCTTTATTAAGTGCAAATGTATTTGGATTCCAACCCTTCGGAGTCACCTAGTGCAG | 8180 fluorescence intensity (a.u.)
ACTGGTTTTACACATTATGTGGGCTAACTTAATACTCCTTCGGAGTCACCTAGTGCAG | 8040 fluorescence intensity (a.u.)
CGACGGGAGAGGAGGAGCCGGTGGGCGGGGTGGGGCCCACCGGAGTCACCTAGTGCAG | 11000 fluorescence intensity (a.u.)
TATTTGATGCCGTTGACTTTTTTAAATATGTTTGACCGTTCGGAGTCACCTAGTGCAG | 20900 fluorescence intensity (a.u.)
AAAGATCGCTTTTTCCGTGGTAGGCTTCTCCATTTTATTTCGGAGTCACCTAGTGCAG | 10700 fluorescence intensity (a.u.)
ATGTCATGTCATGTCGCATATCTCCCATGTCTTGGCACGACGGAGTCACCTAGTGCAG | 9540 fluorescence intensity (a.u.)
AATCGCCGTTCTAGCTTTTTGGTCTTGGTCTTTTTTTATCCGGAGTCACCTAGTGCAG | 21400 fluorescence intensity (a.u.)
GGCGGCGGCGGCGGCGGTGGTGGTGAGGAGGAGGAGGAGGCGGAGTCACCTAGTGCAG | 10700 fluorescence intensity (a.u.)

Sequence | binding signal
TCCCTTCAAATATTGTTTTTCTTTTAACACTCAATCTCTCCGGAGTCACCTAGTGCAG | 8940 fluorescence intensity (a.u.)
TCTTGCGACGATCGTGTGGGGTGGGTTCGTGTGCTCTCTCCGGAGTCACCTAGTGCAG | 19500 fluorescence intensity (a.u.)
CCAATATCACGTTGTCCTAGCTCTGCCAACGACTTCATCTCGGAGTCACCTAGTGCAG | 8320 fluorescence intensity (a.u.)
AATCGTTTTCTTTCTTGTCTTCAAACTTATTTTCCCGTTTCGGAGTCACCTAGTGCAG | 9600 fluorescence intensity (a.u.)
CAATTATCCTCTGTGCTGTTTGACATTTTCTTGGTTAGTGCGGAGTCACCTAGTGCAG | 12000 fluorescence intensity (a.u.)
GCTCAGATTGTTCATCAAGTTTTTCCTCTGTGCTCTGTTTCGGAGTCACCTAGTGCAG | 8890 fluorescence intensity (a.u.)
TCTTTTGTATAGCACTGTACCGTATACAACACTGAATACACGGAGTCACCTAGTGCAG | 8080 fluorescence intensity (a.u.)
GATATACACACTTAGCTCTCCTACTGTGAGAATTCTCTTCCGGAGTCACCTAGTGCAG | 9480 fluorescence intensity (a.u.)
ATCGCCATATAGGCGCCACGTGGAACGAAGACTCGGTCAACGGAGTCACCTAGTGCAG | 9350 fluorescence intensity (a.u.)
CGTCGACGACGTCTCGATCGATCGGTGGTGGTGGTGGTGGCGGAGTCACCTAGTGCAG | 8540 fluorescence intensity (a.u.)
TTAAATGAGTGTTGACTTTTCGTATAACGTTTGACCATTTCGGAGTCACCTAGTGCAG | 14600 fluorescence intensity (a.u.)
GGGCTGACGGGTGGGGTCCATGTTGTTTTCCTCTTAGGCACGGAGTCACCTAGTGCAG | 23000 fluorescence intensity (a.u.)
GTACGACAGTAGTTGTTTTTCTCGCTTTTGATTTTGAGTCCGGAGTCACCTAGTGCAG | 8560 fluorescence intensity (a.u.)
GCGGAGGTGGTGGTGGCCTTGGAGGAGGTGGCGGCGGAGGCGGAGTCACCTAGTGCAG | 14300 fluorescence intensity (a.u.)
ACCCGAGATCTGATTCACTACCGCCGCCGGATCAAGCCACCGGAGTCACCTAGTGCAG | 8320 fluorescence intensity (a.u.)
AGGGAGGGAGGGAGGAGGAAGGAGGACTGACATGTGGGCCCGGAGTCACCTAGTGCAG | 9250 fluorescence intensity (a.u.)
TTCCTTTTGTCCTCCATGCTCTCTGTATGTCGGTATTTTACGGAGTCACCTAGTGCAG | 10500 fluorescence intensity (a.u.)
AGGAGGTGGTGGGTGGTGGTGGCTGCGGCTTGGCGCGATGCGGAGTCACCTAGTGCAG | 9400 fluorescence intensity (a.u.)
ATGTGGTTTGGTGAGCGCCGCTGTGCCCACCTAACCCACACGGAGTCACCTAGTGCAG | 27300 fluorescence intensity (a.u.)
ATCTTCGGTGTACTATTGGGTCATGATTTGACCCATCTAACGGAGTCACCTAGTGCAG | 24900 fluorescence intensity (a.u.)
GAGCTTCCTATCGCGCCGCCGCGTGCGTACGTGTTTGATCCGGAGTCACCTAGTGCAG | 11000 fluorescence intensity (a.u.)

Sequence | binding signal
CTCGTGTGTCTTGCGGGCGGGTGATCTTTCCACATACAGACGGAGTCACCTAGTGCAG | 19200 fluorescence intensity (a.u.)
CTTATTTCAAATGTGTGGGTATACATATGTGCACATATATCGGAGTCACCTAGTGCAG | 8440 fluorescence intensity (a.u.)
CCTCATCACTCGCTTCTCCTTGCTTACACACCATCCCATCCGGAGTCACCTAGTGCAG | 8310 fluorescence intensity (a.u.)
TTCGTTAAATTATTTTTCTTTTTCGTTTTTTTTTTTTGTTCGGAGTCACCTAGTGCAG | 8930 fluorescence intensity (a.u.)
GTTCTCTTTTTTGTTTGTCTTTCCTAGTGCAATATGTTTCCGGAGTCACCTAGTGCAG | 10700 fluorescence intensity (a.u.)
AATCTTTTATACATATAATCCCTCCGTTTCTAAATATTTACGGAGTCACCTAGTGCAG | 8110 fluorescence intensity (a.u.)
GGAAAAGAACACCGGTCCATTTTGCAACTATTGTGAAGTTCGGAGTCACCTAGTGCAG | 8220 fluorescence intensity (a.u.)
GGGTCTAACTCTAAGAGTATTGGGTACCCCTTATCGTTAACGGAGTCACCTAGTGCAG | 8360 fluorescence intensity (a.u.)
ATGACGCCGTTGACTTTTTAACAAACGTTTGACCATTCGTCGGAGTCACCTAGTGCAG | 21700 fluorescence intensity (a.u.)
CGATTTTTATTTTTCGCCGGATGGGGTTGACTTTTTTTTACGGAGTCACCTAGTGCAG | 20900 fluorescence intensity (a.u.)
TTGTTACTACATTTCCTGTACTATTTTACTGTCTGATTTACGGAGTCACCTAGTGCAG | 8460 fluorescence intensity (a.u.)
ATTGTTCGTCGAACTTTATCATATTATTAATCATCATATACGGAGTCACCTAGTGCAG | 8960 fluorescence intensity (a.u.)
CCATTACCAGAACAGAACAGCAGGTTTTAACCTAACATTCCGGAGTCACCTAGTGCAG | 8110 fluorescence intensity (a.u.)
AGTGACCCTTATCTCTTCACCTATCTCTCTCCCTTCCCCTCGGAGTCACCTAGTGCAG | 9580 fluorescence intensity (a.u.)
TAGGGGTTAGTGTGCGAGCATGTGCTGTGTAATTTTTTAACGGAGTCACCTAGTGCAG | 10600 fluorescence intensity (a.u.)
GAAGAGGAGGAGGAGGAGGAGGAGGAGGAGGGGATCAATGCGGAGTCACCTAGTGCAG | 8350 fluorescence intensity (a.u.)
TCCATTTCCTTGTTTGGTTGGGTGGATGAGAATGGATTGACGGAGTCACCTAGTGCAG | 9010 fluorescence intensity (a.u.)
CCGCGGGCTTGGCTTGGCTGGCACCCTCTCCTTCTCGTCTCGGAGTCACCTAGTGCAG | 10300 fluorescence intensity (a.u.)
TTAGGATACATGGGAATTTTAGTGGGGATAGGATGGGGAACGGAGTCACCTAGTGCAG | 8520 fluorescence intensity (a.u.)
AGAGCTTAATTTGGTATGTGTGTGTATATATATATATATACGGAGTCACCTAGTGCAG | 8150 fluorescence intensity (a.u.)
ACGCTGTTGATTTTTTTAAACATGTTTGACCGTTCGTCTTCGGAGTCACCTAGTGCAG | 13200 fluorescence intensity (a.u.)

Sequence | binding signal
GAGACGTTGTATATCTGGTTTTGTGGTTTGGGGATGTTTTCGGAGTCACCTAGTGCAG | 20100 fluorescence intensity (a.u.)
GTCGTTCGCTCTTTTATCCTTTTCGGACAATTTCACTTTCCGGAGTCACCTAGTGCAG | 19200 fluorescence intensity (a.u.)
AGGGGTGCTAATTGAGCCTATTTCGGGTGGGGCTCACTGACGGAGTCACCTAGTGCAG | 15300 fluorescence intensity (a.u.)
TCTCAGCAGGGGAGGGGAGGGGAGGGGATCCTGGTGAGGTCGGAGTCACCTAGTGCAG | 15700 fluorescence intensity (a.u.)
AGAGGTGGAGGAGAGGAGGGGAGGGGAGGGGAGGTGAGGGCGGAGTCACCTAGTGCAG | 18700 fluorescence intensity (a.u.)
TTGACACCGTTGACTTTTTAGCACATGTTTGACCGTTCGTCGGAGTCACCTAGTGCAG | 35800 fluorescence intensity (a.u.)
TAATGTATTCCGGCAAATGAATATGTTGTTTGACTTTTTTCGGAGTCACCTAGTGCAG | 10300 fluorescence intensity (a.u.)
CGGCCCAAGCTTCATTGACAAATTGTCTTGAATTTGTACACGGAGTCACCTAGTGCAG | 8510 fluorescence intensity (a.u.)
ATTTTTTTTAAAAGTAGTTCTTCTGTTTCATATTATAATACGGAGTCACCTAGTGCAG | 9230 fluorescence intensity (a.u.)
TTCATATTTTCACCGTTTGGGTAGAGTGGTGGTGGGGTGTCGGAGTCACCTAGTGCAG | 10400 fluorescence intensity (a.u.)
ACGCCGTTGACTTTTTTAAACATGTTTGACTGTTCGTCTTCGGAGTCACCTAGTGCAG | 38200 fluorescence intensity (a.u.)
AACGGCAGCAGATCCACCAAACCCCACACCCTCTCCAAATCGGAGTCACCTAGTGCAG | 8600 fluorescence intensity (a.u.)
TACATGTTTGACTTTGACTTGGTTTTTGGATATTTCATTTCGGAGTCACCTAGTGCAG | 9170 fluorescence intensity (a.u.)
GGAGGCGGTGGTGTTGGAGTTGGAGGGCGCGTGGAGGTGGCGGAGTCACCTAGTGCAG | 12900 fluorescence intensity (a.u.)
AACAGGAGGAGGAGGAGGAGGAGGAGGAGGAGAGGTGGGGCGGAGTCACCTAGTGCAG | 9280 fluorescence intensity (a.u.)
GTGCGTGGGGCGAAGGGAGGGGAAGAAGAAGAAGGAGAAGCGGAGTCACCTAGTGCAG | 8080 fluorescence intensity (a.u.)
ATCTTCCCTTACAGTGACATCCTTTGTTCTTGCCGTCTCTCGGAGTCACCTAGTGCAG | 17600 fluorescence intensity (a.u.)
TGCCATCTCCTTCGCCATTGGAGCTCACCACACACTCGCTCGGAGTCACCTAGTGCAG | 9660 fluorescence intensity (a.u.)
AGTTTTGCACTGTTTATGTCTCACGTTTGACCGTTCGTTTCGGAGTCACCTAGTGCAG | 11400 fluorescence intensity (a.u.)
GAGGTGGTGGAGCGAGGTGGAAGAGGGCGCGGGTGGCGGGCGGAGTCACCTAGTGCAG | 9480 fluorescence intensity (a.u.)
CTAGTTGCTCCTAACTTGGCCTACTGTCCTCCATCTCCAACGGAGTCACCTAGTGCAG | 9280 fluorescence intensity (a.u.)
